Assay results published in PubChem BioAssay AID1780 (National Center for Advancing Translational Sciences (NCATS), 2009).
Calls of active or inactive are those of the source. Calls come from the whole dose curve; as a rule, active = well fitted curve in the direction sought with a large enough effect; inactive = no such curve, though single readings can be large or run the other way.

Molecular target: Pyruvate kinase PKM (Homo sapiens) (UniProt P14618)
Assay: Confirmation Concentration-Response Assay for Activators of Human Muscle isoform 1 Pyruvate Kinase
Details: purified hPK-M1, Kinase-Glo ATP luminescence, 1 h; series mostly up to 57.5 µM
From the text: Confirmatory assay NIH Chemical Genomics Center [NCGC] Matthew G. Vander Heiden, M.D., Ph.D. [Harvard Medical School, 77 Avenue Louis Pasteur, Boston, MA 02115] NCGC Assay Overview: Human pyruvate kinase […] (hPK-M1) enzyme was supplied as a highly purified (>95% pure) preparation from Harvard Medical School and assayed for its ability to generate ATP from ADP using phosphoenolpyruvate (PEP) as a substrate. ATP generation was detected in a coupled reaction by luciferase-mediated luminescence, an ATP-dependent process. Pyruvate kinase substrates, PEP and ADP, were present in the assay at Km and approximately 10-fold below Km respectively. The enzyme was assayed at an intermediate level of activity to screen for both inhibitors and activators.
NCGC Assay Protocol Summary for M1-isoform: Three uL of substrate mix (at r.t.) in assay buffer (50 mM Imidazole pH7.2, 50 mM KCl, 7 mM MgCl2, 0.01% Tween 20, 0.05% BSA) was dispensed into white solid bottom 1,536 well microtiter plates so that the final concentrations of substrates in the assay were 0.1 mM ADP and 0.5 mM PEP. 23 nL of compound were delivered by a pin tool and 1 uL of enzyme mix (final concentration of 1 nM) in assay buffer (4 degree Celsius) was added. Plates were incubated at room temperature for 1 hour. Two uL of detection mix (Kinase-Glo, Promega; at 4 degree Celsius protected from light) was added and luminescence read by a ViewLux (Perkin Elmer) at 1 second exposure/plate. Data were normalized to the uninhibited (row 31). Additionally, a no enzyme and 5-fold enzyme control was dispensed in row 32, split equally between the two conditions.

Pyruvate kinase PKM (Homo sapiens), sequence (P14618 whole entry, looked up, canonical isoform): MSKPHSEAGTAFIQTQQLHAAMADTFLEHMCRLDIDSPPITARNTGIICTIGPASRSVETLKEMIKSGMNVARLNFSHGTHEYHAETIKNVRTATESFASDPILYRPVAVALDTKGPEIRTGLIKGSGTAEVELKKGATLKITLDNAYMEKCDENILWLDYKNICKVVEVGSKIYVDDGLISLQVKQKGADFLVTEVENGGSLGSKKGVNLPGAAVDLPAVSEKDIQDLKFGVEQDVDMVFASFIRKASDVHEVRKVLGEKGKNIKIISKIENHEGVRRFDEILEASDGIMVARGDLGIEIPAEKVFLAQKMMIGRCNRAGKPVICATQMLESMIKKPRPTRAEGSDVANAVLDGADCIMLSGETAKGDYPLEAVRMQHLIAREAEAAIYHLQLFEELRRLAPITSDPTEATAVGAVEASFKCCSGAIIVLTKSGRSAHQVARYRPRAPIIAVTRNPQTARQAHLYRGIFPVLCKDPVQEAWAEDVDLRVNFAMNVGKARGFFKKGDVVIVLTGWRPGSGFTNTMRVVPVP

outcome, inactive:
O=S(=O)(NC1CCN(S(=O)(=O)c2c(F)cccc2F)C1)c1ccc2c(c1)OCCO2 (stereo not given)
Cc1cc2c(s1)c1cnn(Cc3cccc(Cn4ncc5c6sc(C)cc6n(C)c5c4=O)c3F)c(=O)c1n2C
Cc1cc2c(s1)c1cnn(Cc3ccc(-c4ccccc4)cc3)c(=O)c1n2C
COc1cc2c(s1)c1cnn(Cc3ccccc3F)c(=O)c1n2C
O=S(=O)(c1ccc2c(c1)OCCO2)N1CCN(S(=O)(=O)c2cccc[n+]2[O-])CC1
COc1ccc(S(=O)(=O)N2CCN(S(=O)(=O)c3ccc(OC)cc3)CC2)cc1
Cc1cc2[nH]c3c(=O)n(Cc4ccccc4F)ncc3c2s1
CCCCCn1ncc2c3sc(C)cc3n(C)c2c1=O
Cn1c2cc([N+](=O)[O-])sc2c2cnn(Cc3ccccc3F)c(=O)c21
CC(=O)c1cc2c(s1)c1cnn(Cc3ccccc3F)c(=O)c1n2C
C[C@@H]1CN(S(=O)(=O)c2c(F)cccc2F)CCN1S(=O)(=O)c1ccc2c(c1)OCCO2
O=S(=O)(c1ccc2c(c1)OCCO2)N1CCN(S(=O)(=O)c2cc(F)c(F)cc2F)CC1
Cc1cc2c(s1)c1cnn(Cc3ccc(C(F)(F)F)cc3F)c(=O)c1n2C
Cc1cc2c(s1)c1cnn(Cc3ccc(C)c(F)c3F)c(=O)c1n2C
Cc1cc2c(s1)c1cnn(Cc3ccccc3)c(=O)c1n2C
COc1ccc(S(=O)(=O)N2CCN(S(=O)(=O)c3c(F)cccc3F)CC2)cc1
Cc1cc2c(s1)c1cnn(Cc3ccccc3F)c(=O)c1n2C(C)C
CC1(C)CCc2cc(S(=O)(=O)N3CCN(S(=O)(=O)c4c(F)cccc4F)CC3)ccc2O1
Cc1cc2c(s1)c1cnn(Cc3c(F)c(F)cc(F)c3F)c(=O)c1n2C
Cc1cc2c(s1)c1cnn(Cc3ccccc3F)c(=O)c1n2C
O=C1CN(S(=O)(=O)c2ccc3c(c2)OCCO3)CCN1S(=O)(=O)c1c(F)cccc1F
C[C@@H]1CN(S(=O)(=O)c2ccc3c(c2)OCCO3)CCN1S(=O)(=O)c1c(F)cccc1F
O=S(=O)(NCCCCCCNS(=O)(=O)c1c(F)cccc1F)c1ccc2c(c1)OCCO2
Cc1cc2c(s1)c1c(C)nn(Cc3ccccc3F)c(=O)c1n2C
O=S(=O)(NCC1CN(S(=O)(=O)c2ccc3c(c2)OCCO3)C1)c1c(F)cccc1F
O=S(=O)(c1ccc(Cl)cc1)N1CCN(S(=O)(=O)c2ccc3c(c2)OCCO3)CC1
O=S(=O)(NC1CCN(S(=O)(=O)c2ccc3c(c2)OCCO3)CC1)c1c(F)cccc1F
O=S(=O)(NCCCNS(=O)(=O)c1c(F)cccc1F)c1ccc2c(c1)OCCO2
O=S(=O)(c1ccc2c(c1)OCCO2)N1CCN(S(=O)(=O)c2c(F)cccc2F)CC1
Cc1cc2c(s1)c1cnn(Cc3c(F)cccc3Cl)c(=O)c1n2C
Cc1cc2c(s1)c1cnn(Cc3ccc(S(C)(=O)=O)cc3)c(=O)c1n2C
O=S(=O)(c1ccc2c(c1)OCO2)N1CCN(S(=O)(=O)c2c(F)cccc2F)CC1
C[C@H]1CN(S(=O)(=O)c2c(F)cccc2F)CCN1S(=O)(=O)c1ccc2c(c1)OCCO2
O=S(=O)(c1ccc(F)cc1)N1CCN(S(=O)(=O)c2ccc3c(c2)OCCO3)CC1
O=S(=O)(c1ccccc1)N1CCN(S(=O)(=O)c2ccc3c(c2)OCCO3)CC1
O=C(CN1C(=O)N/C(=C\c2cccn2-c2cccc(C(=O)O)c2)C1=O)Nc1ccccc1F
Cc1cc2c(s1)c1cnn(Cc3cccc(F)c3F)c(=O)c1n2C
Cc1cc2c(s1)c1cnn(Cc3ccccc3Cl)c(=O)c1n2C
O=S(=O)(c1ccc2c(c1)OCCCO2)N1CCN(S(=O)(=O)c2c(F)cccc2F)CC1
Cc1cc2c(s1)c1cnn(Cc3ccc(F)c(F)c3F)c(=O)c1n2C
